Reference: PubChem BioAssay (NCI)
About 83,000 compounds went through this panel and 20% of them were active in at least one assay; those are over-represented in the sample as a whole.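 Compound tested at a single concentration for 48 hours in 96-well plates; a percent growth value below 10 was scored as active.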 Activity calls are given as the source filed them.

Assays:
Assay in all cases: NCI-60 one-dose screen, 48 h (100 = growth as untreated, 0 = no growth, -100 = all killed)
Conditions in all cases: 10 µM unless noted
NCI-H23 lung = test system: NCI-H23 lung
NCI-H226 lung = test system: NCI-H226 lung
NCI-H322M lung = test system: NCI-H322M lung
HOP-62 NSCLC = test system: HOP-62 NSCLC
NCI-H460 lung = test system: NCI-H460 lung
HOP-92 NSCLC = test system: HOP-92 NSCLC
NCI-H522 lung = test system: NCI-H522 lung
A549/ATCC NSCLC = test system: A549/ATCC NSCLC
786-0 renal = test system: 786-0 renal
COLO 205 colon = test system: COLO 205 colon
DU-145 prostate = test system: DU-145 prostate
K-562 leukemia = test system: K-562 leukemia
MALME-3M melanoma = test system: MALME-3M melanoma
MDA-MB-231 breast = test system: MDA-MB-231 breast
RXF 393 renal = test system: RXF 393 renal
SF-268 CNS = test system: SF-268 CNS
SF-295 CNS = test system: SF-295 CNS
SF-539 CNS = test system: SF-539 CNS
UACC-257 melanoma = test system: UACC-257 melanoma
M14 melanoma = test system: M14 melanoma

Measured: growth

CO[C@H]1/C=C(/C)CCC[C@H](C)[C@H](O)[C@@H](C)C(=O)C(C)(C)[C@@H](O)CC(=O)O[C@@H]1/C(C)=C/c1csc(C)n1
inactive: NCI-H23 lung 34.7% | NCI-H226 lung 50.3% | NCI-H322M lung 12.8% | HOP-62 NSCLC 29.4% | HOP-92 NSCLC 66.6% | A549/ATCC NSCLC 17.5% | 786-0 renal 57.1% | K-562 leukemia 13.9% | MALME-3M melanoma 45.2% | MDA-MB-231 breast 10.3% | SF-268 CNS 36.5% | UACC-257 melanoma 56.2%
active: NCI-H460 lung 6.16% | NCI-H522 lung -29.1% | COLO 205 colon -53% | DU-145 prostate -48.1% | RXF 393 renal -23.4% | SF-295 CNS -17.8% | SF-539 CNS 1.38% | M14 melanoma 3.27%

COc1ccc(-c2ccc3cnc4sc(-c5ccc(OC)cc5)nc4c3n2)cc1
inactive: NCI-H23 lung 91% | NCI-H226 lung 85.7% | NCI-H322M lung 86.7% | HOP-62 NSCLC 97.8% | NCI-H460 lung 102% | HOP-92 NSCLC 100% | NCI-H522 lung 87.4% | A549/ATCC NSCLC 93.1% | 786-0 renal 106% | COLO 205 colon 104% | DU-145 prostate 107% | K-562 leukemia 96.6% | MALME-3M melanoma 111% | MDA-MB-231 breast 89.6% | RXF 393 renal 107% | SF-268 CNS 95.4% | SF-295 CNS 100% | SF-539 CNS 91.5% | UACC-257 melanoma 106% | M14 melanoma 115%

CC(C)N1CN2C(=S)NC3C2N(C1)C(=S)N3C (stereo not given)
inactive: NCI-H23 lung 102% | NCI-H226 lung 100% | NCI-H322M lung 104% | HOP-62 NSCLC 103% | NCI-H460 lung 105% | HOP-92 NSCLC 101% | NCI-H522 lung 90.2% | A549/ATCC NSCLC 90.8% | 786-0 renal 99.3% | COLO 205 colon 120% | DU-145 prostate 104% | K-562 leukemia 102% | MALME-3M melanoma 105% | MDA-MB-231 breast 110% | RXF 393 renal 105% | SF-268 CNS 96% | SF-295 CNS 98% | SF-539 CNS 109% | UACC-257 melanoma 95% | M14 melanoma 105%

CCC(=C(c1ccc(OCCN2CCCC2)cc1)c1ccc(OCCN2CCCC2)cc1)c1ccc(Cl)cc1
active: NCI-H460 lung -86.9% | A549/ATCC NSCLC -28% | 786-0 renal -94.2% | COLO 205 colon -64.8% | K-562 leukemia -21.2% | MALME-3M melanoma -82.1% | MDA-MB-231 breast -70.9% | SF-295 CNS -61.9% | SF-539 CNS -88.4% | UACC-257 melanoma -58% | M14 melanoma -75%
inactive: NCI-H23 lung 77.1% | NCI-H226 lung 105% | NCI-H322M lung 20% | HOP-62 NSCLC 60.2% | HOP-92 NSCLC 38.7% | NCI-H522 lung 23.5% | DU-145 prostate 26.4% | RXF 393 renal 13.7% | SF-268 CNS 49.8%

CCNC(=O)c1[nH]cc(-c2ccccc2)c1-c1cc(OC)c2c(c1OC)OCO2
inactive: NCI-H23 lung 93.8% | NCI-H226 lung 86.9% | NCI-H322M lung 93.7% | HOP-62 NSCLC 91.8% | NCI-H460 lung 108% | HOP-92 NSCLC 83.9% | NCI-H522 lung 93.4% | A549/ATCC NSCLC 96% | 786-0 renal 101% | COLO 205 colon 111% | DU-145 prostate 112% | K-562 leukemia 94% | MALME-3M melanoma 110% | MDA-MB-231 breast 97.2% | RXF 393 renal 102% | SF-268 CNS 97.6% | SF-295 CNS 100% | SF-539 CNS 102% | UACC-257 melanoma 102% | M14 melanoma 95.8%

O=C1NC(=O)c2c1c1c3ccccc3ccc1c1[nH]c3ccc(Br)cc3c21
inactive: NCI-H226 lung 48.9% | NCI-H322M lung 21% | HOP-62 NSCLC 22.3% | NCI-H522 lung 20.1% | A549/ATCC NSCLC 18.8% | 786-0 renal 30.7% | DU-145 prostate 22.5% | K-562 leukemia 13.3% | MDA-MB-231 breast 27.5% | RXF 393 renal 11.6% | SF-268 CNS 14% | SF-295 CNS 24.3% | SF-539 CNS 23.1% | UACC-257 melanoma 51.9% | M14 melanoma 15.5%
active: NCI-H23 lung 2.08% | NCI-H460 lung 3.5% | HOP-92 NSCLC 7.3% | COLO 205 colon 9.33% | MALME-3M melanoma -10.7%

Nc1ncnc2c1N=C(c1ccc3c(c1)OCO3)CC(c1ccc([N+](=O)[O-])cc1)N2 (stereo not given)
inactive: NCI-H23 lung 74.7% | NCI-H226 lung 83% | NCI-H322M lung 90.5% | HOP-62 NSCLC 66.9% | NCI-H460 lung 96.2% | HOP-92 NSCLC 41.9% | NCI-H522 lung 95.3% | A549/ATCC NSCLC 58.7% | 786-0 renal 51.8% | COLO 205 colon 97.6% | DU-145 prostate 96.8% | K-562 leukemia 96.5% | MALME-3M melanoma 108% | MDA-MB-231 breast 55.9% | RXF 393 renal 50.4% | SF-268 CNS 86.2% | SF-295 CNS 296% | SF-539 CNS 86.8% | UACC-257 melanoma 77.8% | M14 melanoma 92.2%
